# From PubChem BioAssay AID624252 (National Center for Advancing Translational Sciences (NCATS), 2012)
# This is one part of the list. Inconclusive results are not listed. Calls of active or inactive are those of the source. Calls come from the whole dose curve; as a rule, active = well fitted cell-killing curve with a large enough effect; inconclusive = small, poorly fitted or top-dose-only effect; inactive = flat fitted curve, though single readings scatter.
# Test: qHTS screen for small molecules that inhibit ELG1-dependent DNA repair: Hit Confirmation with Unstimulated Viability Assay;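 note: compound exposure lasted 16 hours before reading; nearly all actives have a fitted effect of over 55% in size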
# Conditions: cell viability counter-screen, luminescence
# Source text: Cancer cells divide rapidly compared to normal cells in the body. During cell division, cancer cells need to duplicate their genome by DNA replication. The failure of genome duplication leads to cancer cells' death. Therefore, inhibitors of DNA replication could specifically kill cancer cells. Based on this concept, many chemotherapeutic agents were developed and have been used to treat cancer patients. However, there are a limited number of agents available in the clinical setting, and some of those that do exist have low efficacy and severe side effects. Therefore, if we can find the compounds that effectively block DNA replication either by directly damaging DNA or by inhibiting other cellular mechanisms, the options for cancer treatment will be broadened. With this in mind, we developed a quantitative high-throughput ELG1-luciferase reporter gene assay. Small molecules that specifically block ELG1 function in response to DNA damage can be identified by monitoring the suppression of luciferase activity. Since ELG1 defines a pathway for repairing DNA damage, agents blocking ELG1 function can be used to sensitize cancer cells to chemotherapeutic agents whose mechanism of action involves the induction of DNA damage.
# NIH Molecular Libraries Probe Production Network [MLPCN]
# NIH Chemical Genomics Center [NCGC]
# Assay Provider: Kyungjae Myung, NHGRI, NIH
# For genotoxicity screening, 2,000 cells in 4 uL/well were dispensed into white, solid-bottom 1536-well plates using a solenoid-based dispenser. 23 nL compound or DMSO vehicle were added by a pin tool, the plates were incubated 16 hr at 37 °C and 5% CO2. 5 ul ONE-Glo (Promega) was then added to each plate and following a 30 min incubation at room temperature, luciferase activity was quantified on a ViewLux CCD-based plate reader.
# Potency is the fitted concentration of half-maximal effect.
row,Compound,Potency
1,C[C@@]12CC[C@H]3[C@@H](CC[C@]4(O)C[C@H](O)CC[C@@]34C=O)[C@]1(O)CC[C@@H]2C1=CC(=O)OC1,425 nM (active)
2,CC(=O)[O][Sn]([c]1ccccc1)([c]1ccccc1)[c]1ccccc1,1410 nM (active)
3,COC1CC(OC2CC[C@@]3(C=O)C4CC[C@]5(C)C(C6=CC(=O)OC6)CC[C@@]5(O)C4CC[C@]3(O)C2)OC(C)C1O (stereo partly drawn),199 nM (active)
